A selection: hits, their analogues and other compounds. The true share with any hit is near 4.3%.
Wnt act: Wnt/beta-catenin pathway activators, primary screen, cell-based, plate reader, single point; Wnt/beta-catenin reporter cell assay, activator; activation, % at 9.35 µM; 300,000 tested, 1.2% active; AID 743398, 2014; in the data active = activation above about 30%, passing the limit was not always enough; inconclusive = no clear call, values can overlap the other calls;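 note: 0% = neutral control wells and 100% = positive control wells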
SMARCA2 act: SMARCA2 (BRM) function activators, primary screen, cell-based, luminescence, high throughput | AID 652017, 2013 | activation, % at 9.1 µM | MG213 cells, MMTV-luciferase reporter, dexamethasone, overnight | 370,000 tested, 1% active; in the data active = activation above about 7.8%;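 note: 0% = vehicle wells and 100% = reference activator wells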
HSF1 activator: HSF-1 activators, primary screen, NIH3T3-HGL cells, MG132 stress, luminescence, single point | NIH3T3-HGL HSF-1 luciferase reporter, 8 h; 100% = twice DMSO control signal | activation, % at 9 µM | 300,000 tested, 1.7% active;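 active = mean replicate activation of at least 50% with a set share of replicates each reaching 50%; inconclusive = only one of those two conditions met; inactive = mean below 50% and too few replicates reaching it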;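 note: 0% = median of the neutral control wells and 100% = twice that signal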
HSF1 inh: HSF1 inhibitors in luciferase reporter cells, primary screen, cell-based, NIH3T3, luminescence | activity change, negative = inhibition, % at 7.5 µM (by protocol) | 300,000 tested, 0.77% active | NIH3T3-HGL HSE-luciferase, MG132-induced, luminescence 8 h; active compounds read low;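 active = more than half of replicate wells show activity change below -50%, luminescence cut by over half; inconclusive = some wells, but at most half, below -50%; inactive = no replicate well below -50%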;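 note: luciferase reports HSF-1 transcriptional activity via heat shock element; 0% = median of DMSO wells and -100% = zero luminescence signal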
esBAF inh: Bmi1 luciferase reporter increase in mESCs, primary screen, esBAF inhibitor project, mouse ES cells, Bmi1 luciferase knock-in, single point. 24 h; 100% = twice the neutral-well signal. reporter increase, % at 12.5 µM. 350,000 tested, 2% active. AID 602393, 2012; in the data active = activation above about 40%; inconclusive = no clear call, values can overlap the other calls;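 note: 0% = median of the plate's neutral control wells and 100% = double that signal; a rise in the Bmi1 reporter signal indicates esBAF inhibition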
MITF TRPM1 HTS: activators of MITF-driven TRPM1 promoter reporter, primary screen, cell-based, SK-MEL-5, luciferase, single point; SK-MEL-5 TRPM1-promoter luciferase, 24 h; % of positive control, neutral wells = 0; activation, % at 12.5 µM; 300,000 tested, 0.75% active;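 active = mean activation of at least 80% with every replicate also reaching 80%; inconclusive = mean reaches 80% but some replicate falls short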;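 note: 0% = neutral control wells and 100% = parthenolide positive control wells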
An asterisk follows results filed as active; u = inconclusive; x = no result given.

SMILES	Wnt act	SMARCA2 act	HSF1 activator	HSF1 inh	esBAF inh	MITF TRPM1 HTS
OC(CN1c2ccccc2Sc2ccccc21)Cn1nnc2ccccc21 (stereo unspecified)	-3.9	-1.1	63.2*	18.6	19.9	-0.3
Clc1ccc2nc(-c3ccccc3)c(CN3CCOCC3)n2c1	x	-0.4	0.6	10.5	x	5.9
COc1cccc(C(=O)CC(=O)C(=O)Nc2cc(OC)c(OC)c(OC)c2)c1	x	x	-62.3	-57.5*	x	x
CCCc1ccc(NC(=O)C2CCCN(c3cnccn3)C2)cc1 (stereo unspecified)	1.1	0.6	61.0*	24.9	16.1	12.0
Nc1c(C(=O)c2ccccc2)oc2ccc(Br)cc12	10.5	2.7	62.6*	28.8	72.3*	61.6
Cc1noc(C)c1NC(=O)N(C)C[C@@H]1Oc2c(NC(=O)c3cnccn3)cccc2C(=O)N([C@@H](C)CO)C[C@H]1C	x	x	x	x	1.5	x
COc1ccc(Cl)cc1C(=O)Nc1ccc2c(c1)OCO2	x	0.9	47.9	12.2	50.7*	x
O=[N+]([O-])c1cccc(N/N=C/c2cccc(O)c2O)c1	12.4	6.0	64.8*	21.5	x	41.3
Cc1cc(C)c(OCC(=O)Nc2cccc(O)c2)cc1C	x	1.6	48.8	10.1	55.5*	u
N/C(=N\OC(=O)Cc1ccc(-c2ccccc2)cc1)c1ccccn1	4.8	-0.3	-42.5	-35.0	x	12.0
O=C(COC(=O)c1ccc(-c2nnc(-c3ccccc3)o2)cc1)c1ccccc1	23.4	0.2	50.9*	38.9	28.3	31.7
C[C@@H]1CN([C@H](C)CO)C(=O)c2cc(NS(=O)(=O)c3ccc(F)cc3)ccc2O[C@@H]1CN(C)S(=O)(=O)c1ccc(F)cc1	x	x	x	x	-3.0	x
O=C(C1=C(O)C(=O)N(CCc2ccccc2)C1c1ccncc1)c1cc2ccccc2o1 (stereo unspecified)	0.8	2.0	-14.2	-0.4	x	2.1
COc1ccc(-n2c(C)cc(/C=C3\C(=O)NN(c4ccccc4)C3=O)c2C)cc1	x	0.2	25.4	7.1	x	60.0
O=C(CCC(=O)OCC(=O)c1cccc([N+](=O)[O-])c1)Nc1cccc(Cl)c1Cl	40.1*	0.6	0.1	1.9	x	-7.1
O=C(CSc1ncnc2c1nnn2-c1ccc(F)cc1)NCC1CCCO1 (stereo unspecified)	x	0.0	73.9*	46.4	3.9	-7.8
COc1ccccc1NC(CC(=O)c1ccccc1)C(=O)OCC(=O)c1ccc(C)cc1 (stereo unspecified)	19.3	2.7	-33.0	-31.6	x	-2.5
CC=Cc1ccc2n(c1=O)C[C@@H]1[C@@H](CO)[C@H](C(=O)N3CCCCC3)[C@H]2N1Cc1ccccn1 (mixture of isomers)	x	x	x	x	-3.6	x
Cc1ccccc1-c1cc2nc(NCc3ccccc3)n(C)c(=O)c2s1	-0.4	-3.2	x	x	-3.3	x
COc1ccc2cc(C(=O)OC(C)C)sc(=O)c2c1OC	x	3.1	3.7	4.7	53.2*	39.3
COCC(=O)Nc1ccc2c(c1)[C@@H]1C[C@@H](CC(=O)NC3CCCC3)O[C@H](CO)[C@@H]1O2	x	x	x	x	1.6	x
OCCn1cnc2c(SCc3ccccc3)ncnc21	3.4	-0.5	x	x	34.7	32.9
COc1ccc(NC(=O)Nc2ccc3c(c2)C(=O)N([C@@H](C)CO)C[C@H](C)[C@@H](CN(C)C(=O)Nc2c(C)noc2C)OCCCC[C@H](C)O3)cc1	x	x	x	x	-3.3	x
N#Cc1c(/N=C/c2cc(Br)cs2)sc2c1CCC2	x	0.9	19.6	0.4	78.5*	56.6
Cc1ccc(C(=O)CNc2ccc(Br)cc2)cc1	x	3.7	21.1	16.4	21.2	x
SMILES	Wnt act	SMARCA2 act	HSF1 activator	HSF1 inh	esBAF inh	MITF TRPM1 HTS
O=C(Nc1ccc2c(c1)OC1(CCCC1)O2)C1CC1	x	-0.7	12.2	1.2	41.8*	36.6
CC(=O)Nc1cccc(NC(=O)COc2ccc3c(c2)OCO3)c1	8.7	0.4	56.5*	25.9	16.4	31.1
CCOC(=O)C(C)N1C(=O)S/C(=C/c2cc(C)n(-c3ccccn3)c2C)C1=O (stereo unspecified)	47.1*	-0.9	25.5	4.8	21.0	33.6
Nc1nc(Nc2cccc(F)c2)nc2ccccc12	x	6.0	55.5*	35.8	u	44.3
Cc1ccc(OCC(=O)Nc2ccccc2C(=O)N2CCCCC2)cc1	-0.6	-1.3	-63.9	-53.3*	-2.9	-3.7
Cc1cccc(C)c1NCc1nnc(SCC(=O)Nc2nc(-c3ccccc3)cs2)n1-c1ccccc1	0.5	-1.9	59.9*	24.4	-9.7	0.6
COc1ccc(-c2noc(CSc3nnc(Cc4ccccc4)n3-c3ccc(Cl)cc3)n2)cc1	x	-3.6	12.7	14.9	x	7.5
CCCC(=O)Nc1ccc2c(c1)C(=O)N(C)C[C@H](OC)[C@@H](C)CN(Cc1ccccc1F)[C@H](C)CO2	x	x	x	x	-0.2	x
O=C(C[C@@H]1C[C@H]2c3cc(NC(=O)C4CCC4)ccc3O[C@H]2[C@@H](CO)O1)NC1CCCC1	x	x	x	x	2.2	x
Cc1ccc(S(=O)(=O)N(C)C[C@H]2OCCCC[C@@H](C)Oc3ccc(NS(=O)(=O)c4cn(C)cn4)cc3C(=O)N([C@H](C)CO)C[C@H]2C)cc1	x	x	x	x	0.5	x
O=C(Nc1nnc(SCc2ccc(F)cc2)s1)C1=COCCO1	-3.7	5.2	x	x	48.1*	22.8
CCOCCCNC(=O)C(c1ccccc1)N(Cc1cccs1)C(=O)c1ccccc1O (stereo unspecified)	-1.2	-2.2	36.5	5.7	x	7.3
COCCn1c(C)cc(C(=O)CSc2nnc(C)s2)c1C	-18.7	-4.2	-62.1	-56.1*	x	-65.8
Cc1cc(C)cc(C(=O)O/N=C(\N)c2ccc(Br)cc2)c1	x	-2.5	23.2	7.8	10.0	20.8
CC(=O)c1cnn(-c2c(Cl)cc(Cl)cc2Cl)c1C	-0.5	-1.8	-63.8	-58.6*	x	x
Cn1c(SCc2cccc(Br)c2)nnc1-c1ccccn1	5.4	-2.3	13.7	6.0	24.1	x
CCCC(=O)N=C1SC2CS(=O)(=O)CC2N1c1ccc(-c2nc3ccc(C)cc3s2)cc1 (stereo unspecified)	33.7*	1.6	8.6	6.7	x	57.1
Cc1ccc(-c2ccc(CO)o2)cc1N	2.1	-0.3	17.0	0.2	3.1	9.2
CCCCN(C)C(=S)Nc1ccc2nc(N3CCN(CC)CC3)cc(C)c2c1	-0.9	-5.2	-70.6	-63.8*	x	2.0
Cc1ccc(NC(=S)N=Nc2c(O)[nH]c3ccccc23)cc1	15.7	6.6	17.6	17.6	x	-2.1
CCOc1ccccc1NC(=O)NCCN1CCCCC1	-1.8	-0.5	5.8	0.6	-3.4	x
O=C(NC1CCCCC1)c1cc(-c2ccc(O)cc2)on1	-3.5	5.0	47.0	19.9	41.9*	93.2*
CCc1ccc(/C=N/NC(=O)c2c[nH]c3ccccc23)s1	u	5.4	57.8*	25.2	38.0	89.3*
CCS(=O)(=O)N[C@@H]1C=C[C@@H](CC(=O)NCc2ccc(F)cc2)O[C@H]1CO	x	x	x	x	4.8	x

Assay outcomes from PubChem.
